The target of experiment [1] is T1, GST-Nv-NF-kB (Ser allele) (Nematostella vectensis, UniProt A7UNT2 2-411).
T1 sequence: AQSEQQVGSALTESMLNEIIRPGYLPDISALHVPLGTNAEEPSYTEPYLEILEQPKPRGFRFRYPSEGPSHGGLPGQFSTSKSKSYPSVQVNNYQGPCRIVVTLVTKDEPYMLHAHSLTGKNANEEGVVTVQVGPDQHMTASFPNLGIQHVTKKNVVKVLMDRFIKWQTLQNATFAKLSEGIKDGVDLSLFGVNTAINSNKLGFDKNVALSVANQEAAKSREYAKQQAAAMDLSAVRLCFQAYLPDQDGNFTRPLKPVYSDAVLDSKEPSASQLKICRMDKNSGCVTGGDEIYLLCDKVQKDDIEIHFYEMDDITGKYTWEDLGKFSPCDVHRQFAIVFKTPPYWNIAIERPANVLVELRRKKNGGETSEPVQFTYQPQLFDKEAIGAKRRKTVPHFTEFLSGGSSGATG
Put plainly: protein-binding microarray (PBM); PBM: ~300 nM protein, 6 mM HEPES pH 7.8, 80 mM KCl, 0.5 mM EDTA, 0.5 mM EGTA, 6% glycerol, 35 ng/ul poly-dIdC, 1% milk, 1 h, room temperature; Ap Aiptasia and Nv Nematostella (sea anemones) / Co Capsaspora / Aq Amphimedon (sponge) / Dm Drosophila / Hu human; RHD is the Rel homology domain; high values mean tight binding. Conditions: dsDNA, one strand shown.

The target in a further experiment is GST-Hu-p50 (Homo sapiens, UniProt P19838 7-356). The experiment is described as above. Conditions: dsDNA, one strand shown.
Chain of GST-Hu-p50 (P19838 7-356): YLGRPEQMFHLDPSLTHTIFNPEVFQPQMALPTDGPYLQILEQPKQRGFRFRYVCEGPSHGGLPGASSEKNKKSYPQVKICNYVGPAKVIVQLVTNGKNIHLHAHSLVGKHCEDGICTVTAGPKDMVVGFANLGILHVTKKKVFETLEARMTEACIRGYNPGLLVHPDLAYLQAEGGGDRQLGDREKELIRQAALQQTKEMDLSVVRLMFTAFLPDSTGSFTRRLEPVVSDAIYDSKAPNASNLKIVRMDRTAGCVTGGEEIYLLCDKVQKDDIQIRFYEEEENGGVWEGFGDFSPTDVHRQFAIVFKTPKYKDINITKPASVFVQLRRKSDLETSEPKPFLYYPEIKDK

These results are taken from paper PMC5700166.

On to “CCGATTAACATCACAGTACCCCCTGATGTTAATCGGGTCTTGATTCGCTTGACGCTGCTG”, for which the binding signal came out at 3.98 z-score in experiment [1] and 3.45 z-score with GST-Hu-p50.
For “CCGATTAACATCACATTGTCCCCTGATGTTAATCGGGTCTTGATTCGCTTGACGCTGCTG” the same measures were 5.06 z-score and 3.52 z-score.
For “CCGATTAACATCACGGTGGGAAATGATGTTAATCGGGTCTTGATTCGCTTGACGCTGCTG” the same measures were 2.58 z-score and 1.86 z-score.
As to “CCGATTAACATCAAAACAGTCCCTGATGTTAATCGGGTCTTGATTCGCTTGACGCTGCTG”, the binding signal (in experiment [1]; with GST-Hu-p50) was 4.68 z-score each time.
As to “CCGATTAACATCAGGGAATGCACTGATGTTAATCGGGTCTTGATTCGCTTGACGCTGCTG”, the binding signal came out at 2.1 z-score in experiment [1] and 2.28 z-score in the experiment with GST-Hu-p50.
Turning to “CCGATTAACATCAGAAAATCCCATGATGTTAATCGGGTCTTGATTCGCTTGACGCTGCTG”, the binding signal was found to be 3.29 z-score in experiment [1] and 3.86 z-score with GST-Hu-p50.
Taken in the same sequence, the figures for “CCGATTAACATCAGGGGGTGTACTGATGTTAATCGGGTCTTGATTCGCTTGACGCTGCTG” were 3.99 z-score and 4.44 z-score.
For “CCGATTAACATCATGGGAAAAAATGATGTTAATCGGGTCTTGATTCGCTTGACGCTGCTG” the same measures were 5.03 z-score and 3.83 z-score.
Taken in the same sequence, the figures for “CCGATTAACATCAGGGAATTCCATGATGTTAATCGGGTCTTGATTCGCTTGACGCTGCTG” were 5.22 z-score and 4.7 z-score.
Consider “CCGATTAACATCACAAAAATCCCTGATGTTAATCGGGTCTTGATTCGCTTGACGCTGCTG”, for which the binding signal is 5.52 z-score in experiment [1] and 5.26 z-score with GST-Hu-p50.
Taken in the same sequence, the figures for “CCGATTAACATCACCTCTTTCCCTGATGTTAATCGGGTCTTGATTCGCTTGACGCTGCTG” were 3.91 z-score and 2.44 z-score.
Taken in the same sequence, the figures for “CCGATTAACATCACGGGGGGGACTGATGTTAATCGGGTCTTGATTCGCTTGACGCTGCTG” were 4.38 z-score and 4.37 z-score.
